Reference: PubChem BioAssay (NCATS)
Results filed as inconclusive are left out. Unmarked numbers belong to inactive results. Active and inactive are the calls of the source. Calls come from the whole dose curve.

These compounds were tested against Peroxisome proliferator-activated receptor delta (Homo sapiens) (UniProt Q03181) (assay: qHTS assay for small molecule agonists of peroxisome proliferator-activated receptor delta signaling (AID 588534;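 note: 0% = DMSO basal wells and 100% = positive control agonist at 10 µM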)). Conditions: HEK293T PPARdelta-UAS-bla, beta-lactamase ratio, 18 h; series mostly up to 76.7 µM; activation: at the top concentration.
Outline: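 Cells carrying a PPAR-delta beta-lactamase reporter were treated with compounds for 18 h at 37 °C in agonist mode. CCF4 fluorescence was read after 2 h; EC50 and efficacy from Hill fits.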

Peroxisome proliferator-activated receptor delta (Homo sapiens), sequence (Q03181 whole entry, looked up): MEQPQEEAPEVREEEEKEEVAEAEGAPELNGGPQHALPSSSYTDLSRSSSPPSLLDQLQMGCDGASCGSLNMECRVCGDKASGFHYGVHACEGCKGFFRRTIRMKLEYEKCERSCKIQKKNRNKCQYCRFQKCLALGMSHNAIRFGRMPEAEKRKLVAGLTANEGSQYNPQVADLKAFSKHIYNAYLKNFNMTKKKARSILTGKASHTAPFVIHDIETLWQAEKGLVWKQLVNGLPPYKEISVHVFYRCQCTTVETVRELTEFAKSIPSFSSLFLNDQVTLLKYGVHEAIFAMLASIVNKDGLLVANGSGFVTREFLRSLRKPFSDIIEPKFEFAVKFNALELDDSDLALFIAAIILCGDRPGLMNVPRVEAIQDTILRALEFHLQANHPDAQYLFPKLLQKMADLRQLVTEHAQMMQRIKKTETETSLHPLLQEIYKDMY

Structure (SMILES)	activation	outcome
NNC(=O)c1ccncc1	4.67%	
Cc1c(C(=O)NCCO)[n+](=O)c2ccccc2n1[O-]	4.71%	
Cc1cc(O)cc(C)c1Cl	6.09%	
CCc1cc(C(N)=S)ccn1		inactive
C=CCc1ccc(O)c(OC)c1		inactive
Cc1ccc(C(C)C)c(O)c1	-5.67%	
CCCCCCCCCCCCCCCC(=O)OC(C)C	-1.12%	
CCCC(O)C(CC)CO (stereo not given)	-4.07%	
COc1cc(OC)c(C(=O)CCCN2CCCC2)c(OC)c1	-2.71%	
Nc1ccc(S(N)(=O)=O)cc1	-5.42%	
Cc1nnc(NS(=O)(=O)c2ccc(N)cc2)s1	-0.793%	
CC(=O)NS(=O)(=O)c1ccc(N)cc1	-5.9%	
O=C(c1ccccc1)C(O)c1ccccc1 (stereo not given)		inactive
NCCNCCNCCNCCN		inactive
O=C1c2c(O)cccc2Cc2cccc(O)c21	3.65%	
CCCCCCCCCCCCCCCCO	0.111%	
O=C(OOC(=O)c1ccccc1)c1ccccc1	-0.786%	
O=C(O)c1cc(=O)[nH]c(=O)[nH]1	2.86%	

Structure (SMILES)	activation	outcome
CC(C)Cc1ccc(C(C)C(=O)O)cc1 (stereo not given)	-1.31%	
O=C(OCc1ccccc1)c1ccccc1	2.46%	
O=C(O)CCCCC1CCSS1 (stereo not given)	-12.2%	
O=C(N[C@H](CO)[C@H](O)c1ccc([N+](=O)[O-])cc1)C(Cl)Cl		inactive
CC(=O)OCC(COC(C)=O)OC(C)=O		inactive
COC(=O)c1ccc(O)cc1	-3.13%	
O=C(O)c1cc(O)c(O)c(O)c1	10.6%	
O=C(O)/C=C\C(=O)O	7.55%	
CC1CC(OC(=O)c2ccccc2O)CC(C)(C)C1 (stereo not given)	10.4%	
CCCCOC(=O)c1ccc(N)cc1	0.69%	
CCCCC(CC)COC(=O)c1ccccc1O (stereo not given)	1.22%	
CO/N=C(/C(=O)N[C@@H]1C(=O)N2C(C(=O)O)=C(COC(N)=O)CS[C@H]12)c1ccco1	0.209%	
CCCCCCCCCCCCCCCCCCO	-0.46%	
CC(C)(C)CC(C)(C)c1ccc(O)c(-n2nc3ccccc3n2)c1	-4.09%	
CC(C)(Oc1ccc(Cl)cc1)C(=O)O	2.33%	
N[C@@H](Cc1cc(I)c(Oc2ccc(O)c(I)c2)c(I)c1)C(=O)O	-7.33%	
COc1ccc(O)cc1	2.95%	
